Data: PubChem BioAssay (NCI)
This is part of a sample that, as a whole, favours compounds with a hit. Of some 83,000 tested, about 20% had one in any assay.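 Assay: single dose, 48 h. Readout: percent growth (0 = no net growth; negative = cell death). Active: <10.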 A number with no mark means an inactive call. Active and inactive are the calls of the source.

What was measured:
Experiment in all cases: NCI-60 one-dose screen, 48 h (100 = growth as untreated, 0 = no growth, -100 = all killed)
Settings in all cases: 10 µM unless noted
NCI-H23 lung = tested on: NCI-H23 lung
NCI-H226 lung = tested on: NCI-H226 lung
NCI-H322M lung = tested on: NCI-H322M lung
HOP-62 NSCLC = tested on: HOP-62 NSCLC
NCI-H460 lung = tested on: NCI-H460 lung
HOP-92 NSCLC = tested on: HOP-92 NSCLC
NCI-H522 lung = tested on: NCI-H522 lung
A549/ATCC NSCLC = tested on: A549/ATCC NSCLC
786-0 renal = tested on: 786-0 renal
COLO 205 colon = tested on: COLO 205 colon
DU-145 prostate = tested on: DU-145 prostate
K-562 leukemia = tested on: K-562 leukemia
MALME-3M melanoma = tested on: MALME-3M melanoma
MDA-MB-231 breast = tested on: MDA-MB-231 breast
RXF 393 renal = tested on: RXF 393 renal
SF-268 CNS = tested on: SF-268 CNS
SF-539 CNS = tested on: SF-539 CNS
UACC-257 melanoma = tested on: UACC-257 melanoma
M14 melanoma = tested on: M14 melanoma
SF-295 CNS = tested on: SF-295 CNS

| Compound | growth (NCI-H23 lung) | growth (NCI-H226 lung) | growth (NCI-H322M lung) | growth (HOP-62 NSCLC) | growth (NCI-H460 lung) | growth (HOP-92 NSCLC) | growth (NCI-H522 lung) | growth (A549/ATCC NSCLC) | growth (786-0 renal) | growth (COLO 205 colon) | growth (DU-145 prostate) [%] | growth (K-562 leukemia) | growth (MALME-3M melanoma) | growth (MDA-MB-231 breast) | growth (RXF 393 renal) | growth (SF-268 CNS) [%] | growth (SF-539 CNS) | growth (UACC-257 melanoma) | growth (M14 melanoma) | growth (SF-295 CNS) [%] |
| --- | --- | --- | --- | --- | --- | --- | --- | --- | --- | --- | --- | --- | --- | --- | --- | --- | --- | --- | --- | --- |
| COc1cc(C)cc2oc3oc(=O)c(-c4csc(-c5cc6ccccc6oc5=O)n4)cc3c(=O)c12 | 101% | 102% | 105% | 103% | 106% | 105% | 103% | 114% | 106% | 119% | 113 | 112% | 105% | 99.5% | 102% | 105 | 99.3% | 115% | 104% |  |
| Nc1ccc(C(OC(=O)c2cc3ccccc3c(Cc3c(O)c(C(=O)OC(c4ccc(N)cc4)(c4ccc(N)cc4)c4ccc(N)cc4)cc4ccccc34)c2O)(c2ccc(N)cc2)c2ccc(N)cc2)cc1 | 9.92% (active) | 30.8% | 3.77% (active) | 6.24% (active) | 1.82% (active) | -6.69% (active) | 9.97% (active) | 10.7% | 23.5% | -83.7% (active) | 21.9 | 7.72% (active) | 5.78% (active) | -9.83% (active) | 28% | 24.6 | 10.3% | 6.17% (active) | 14.9% |  |
| Cc1cc(-c2nnc(/C=C/c3ccc4c(c3)OCO4)o2)n[nH]1 | 77.7% | 95.2% | 66.5% | 78.5% | 84.3% | 80.7% | 15.2% | 58.7% | 97.2% | 61.6% | 83.4 | 23.5% | 49.4% | 54.4% | 85.5% | 74.9 | 46.3% | 78.1% | 46.3% |  |
| CCOC(=O)C(Nc1ccccc1)C(=O)OCC | 108% | 99.6% | 88.1% | 101% | 115% | 72.9% | 102% | 100% | 110% | 119% | 122 | 92.4% | 93.2% | 105% | 114% | 122 | 111% | 112% | 103% |  |
| NC(=S)N/N=C(/c1cccs1)C1CC1 | 101% | 90.5% | 93% | 91.8% | 106% | 107% | 87.4% | 63.6% | 105% | 105% | 105 | 69.3% | 96% | 91.4% | 102% | 99.4 | 95.7% | 39.4% | 71.3% |  |
| CC(=O)[C@H]1CC[C@H]2[C@@H]3CC[C@H]4CC=CC[C@]4(C)[C@H]3CC[C@]12C | 96.8% | 92.9% | 95.2% | 109% | 104% | 101% | 40% | 84% | 91.7% | 106% | 111 | 84.9% | 84% | 99.4% | 98.2% | 102 | 91.6% | 75.6% | 90.3% |  |
| c1ccc(C(Nc2ccccn2)(c2ccccc2)c2ccccc2)cc1 | 74.6% | 72.6% | 64.8% | 99% | 79.9% | 4.44% (active) | 70.7% | 65.9% | 81.4% | 90% | 85.6 | 56% | 109% | 66.8% | 82.9% | 99.5 | 86.4% | 97.4% | 87.9% |  |
| CCC(=O)NC(O)C(Cl)(Cl)C(C)Cl (centres undefined) | 96.3% | 95.7% | 99.6% | 102% | 109% | 88.1% | 102% | 97.5% | 101% | 114% | 116 | 112% | 87% | 99.8% | 111% | 109 | 99.3% | 93.4% | 98.7% |  |
| Nc1nc(N)c2cc(CNc3ccc(Cl)c(Cl)c3)ccc2n1 | 42.8% | 45.2% | 29.5% | 43.1% | -48.8% (active) | -5.15% (active) | 13.4% | 17.7% | 9.65% (active) | -79.7% (active) | 44.6 | -72.3% (active) | 47.1% | -23.9% (active) | 26.5% | 35 | 23.7% | 32.4% | -69.7% (active) |  |
| Cc1ccc(N2C3c4ccccc4N(S(=O)(=O)c4ccc(C)cc4)C2c2ccccc2N3S(=O)(=O)c2ccc(C)cc2)cc1 | 99.9% | 94.3% | 106% | 107% | 99.5% | 101% | 106% | 97.1% | 112% | 115% | 104 | 90.4% | 97.9% | 94.3% | 121% | 107 | 95.4% | 102% | 110% |  |
| Clc1ncnc2scc(C3COc4ccccc4O3)c12 (centres undefined) | 95.9% | 75.3% | 98.6% | 105% | 106% | 78.9% | 53.6% | 95.5% | 104% | 100% | 76.8 | 69.8% | 58.7% | 98.3% | 99.6% | 101 | 94.1% | 93.2% | 88.4% |  |
| COc1cc2c(cc1OC)C(=O)C(Br)CC2 (centres undefined) | 45.8% | 90.8% | 102% | 51% | 75% | 20.2% | -17.3% (active) | 80.1% | 63.8% | 24.6% | 31.5 | 16.5% | 3.69% (active) | 42.6% | 40.8% | 64.6 | 68.2% | 56.7% | 32% |  |
| C=CCn1c(SCC(=O)Nc2ccc(C(=O)/C=C/c3ccccc3)cc2)nnc1-c1ccc(OC)c(OC)c1 | 80.7% | 85.9% | 85.9% | 99.1% | 88.2% | 82.7% | 68.3% | 61% | 75.6% | 91.2% | 89.6 | 47.5% | 105% | 77.1% | 85.7% | 86 | 92.1% | 79.9% | 73.6% |  |
| C#CCNC(=S)N/N=C(\C)c1ccccn1 | 20.1% | 5% (active) | -4.06% (active) | 26.5% | 4% (active) | 52.4% | 43.9% | 23.9% | 4.03% (active) | 19.6% | 15.4 | 15.2% | 12.1% | 39.5% | 6.73% (active) | 14.7 | 1.69% (active) | 16.4% | -21.7% (active) |  |
| CC1(C)C(N(O)C(=O)Nc2ccc(Cl)cc2)N(c2ccc(Cl)cc2)C(=O)N1CC(=O)N/N=C/C=C/c1ccc([N+](=O)[O-])o1 (centres undefined) | 3.01% (active) | 25.8% | 49% | 36.8% | -13.1% (active) | -30.9% (active) | -88.5% (active) | 6.98% (active) | -48.9% (active) | -81.3% (active) | 12.5 | 13.1% | -42.6% (active) | -48.7% (active) | -77.9% (active) |  | -73.3% (active) | -33.7% (active) | -65.6% (active) | 54.9 |
| C#CC[C@@H]1C[C@]2(C)[C@H]3CC[C@@H]4[C@H]5C(C(=C)C)CC[C@]5(C(=O)NCCN(CCN)CCN)CC[C@@]4(C)[C@]3(C)CC[C@H]2C(C)(C)[C@H]1OC(C)=O (some centres undefined) | 77.3% | 65.9% | 71.4% | 83.3% | 81.8% | 66.3% | 61.7% | 53.4% | 90.3% | 69.3% | 95.1 | 2.56% (active) | 85.7% | 33% | -66.1% (active) | 87.6 | 95.2% | 109% | 91.3% |  |
